Source: PubChem BioAssay (NCATS)
Records with an inconclusive call do not appear. Entries that show only a call come without a potency. Active and inactive are the calls of the source. The call rests on the fitted dose curve; in most records, active means well fitted inhibition curve with a large enough effect; inconclusive means small, poorly fitted or top-dose-only effect; inactive means flat fitted curve, though single readings scatter.

System: CP266
Experiment: qHTS profiling for inhibitors of Plasmodium falciparum proliferation (AID 504749); further: nearly all actives have a fitted effect of over 60% in size
Conditions: P. falciparum in erythrocytes, SYBR Green DNA, 72 h; series mostly up to 28.7 µM
Summary of the method: (§1)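 Three-day growth assay of blood-stage parasites in erythrocytes (0.3% parasitemia, 2.5% hematocrit) at 37 C, 5% CO2, quantified by SYBR Green DNA staining after overnight detergent lysis.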
Potency means the concentration at half of the fitted maximal effect.

Compound | Potency
CCCCCCCC/C=C\CCCCCCCC(=O)O | inactive
COC(F)(F)C(Cl)Cl | inactive
Nc1c(N=Nc2ccc(-c3ccc(N=Nc4cc(S(=O)(=O)O)c5ccccc5c4N)cc3)cc2)cc(S(=O)(=O)O)c2ccccc12 | inactive
C#CCOc1ccc2c(C)cc(=O)oc2c1 | inactive
CC(O)CO (stereo not given) | inactive
COc1ccc2c3c1O[C@H]1C[C@@H](O)C=C[C@@]31CCN(C)C2 | inactive
CCCCCCCCCCCCCCCC(=O)OCC(COC(=O)CCCCCCCCCCCCCCC)OC(=O)CCCCCCCCCCCCCCC | inactive
O=C(O)CN(CCN(CC(=O)O)CC(=O)O)CC(=O)O | inactive
CCCCCCC(O)C/C=C/CCCCCCCC(=O)O (stereo not given) | inactive
C=CCSSSCC=C | inactive
CCC(=O)NCCC1CCc2ccc3c(c21)CCO3 (stereo not given) | inactive
C[C@@H]1CCC2[C@@H](C)[C@@H](O)O[C@@H]3O[C@@]4(C)CC[C@@H]1[C@@]23OO4 (stereo not given in full) | 0.0076 µM (active)
CCCCC/C=C\C/C=C\CCCCCCCC(=O)O | inactive
CCCC(=O)O[C@]1(C(=O)CCl)[C@H](C)C[C@@H]2[C@H]3CCC4=CC(=O)C=C[C@]4(C)[C@@]3(F)C(=O)C[C@@]21C | 3.38 µM (active)
CCOc1ccc(N=Nc2ccc(N)cc2N)cc1 | inactive
NC(=O)c1ncn(C2OC(CO)C(O)C2O)n1 (stereo not given) | inactive
COCC(=O)Nc1cc(Sc2ccccc2)ccc1N=C(NC(=O)OC)NC(=O)OC | inactive
Cc1ccccc1OCC(O)CNCCOc1ccc(C(N)=O)cc1 (stereo not given) | inactive
CCCCCCCC(=O)O | inactive
CC1=CCC(C(C)(C)O)CC1 (stereo not given) | inactive
CC(NNC(=O)c1ccccc1)c1ccccc1 (stereo not given) | inactive
CCOc1ccc2c(c1)C(C)=CC(C)(C)N2 | inactive
CO[C@H]1C[C@@H]2CC[C@@H](C)[C@@](O)(O2)C(=O)C(=O)N2CCCC[C@H]2C(=O)O[C@H]([C@H](C)C[C@@H]2CC[C@@H](OCCO)[C@H](OC)C2)CC(=O)[C@H](C)/C=C(\C)[C@@H](O)[C@@H](OC)C(=O)[C@H](C)C[C@H](C)/C=C/C=C/C=C/1C | 6.01 µM (active)
Cc1ccccc1 | inactive
CCCCC(C)(O)C/C=C/[C@H]1[C@H](O)CC(=O)[C@@H]1CCCCCCC(=O)OC (stereo not given in full) | inactive

System: CP268
Experiment: as above
Conditions: P. falciparum in erythrocytes, SYBR Green DNA, 72 h; series mostly up to 28.7 µM
Summary of the method: as §1

Compound | Potency
CCCCCCCC/C=C\CCCCCCCC(=O)O | inactive
COC(F)(F)C(Cl)Cl | inactive
Nc1ncnc2c1ncn2[C@@H]1O[C@H](COP(=O)(O)OP(=O)(O)OP(=O)(O)O)[C@@H](O)[C@H]1O | inactive
Nc1c(N=Nc2ccc(-c3ccc(N=Nc4cc(S(=O)(=O)O)c5ccccc5c4N)cc3)cc2)cc(S(=O)(=O)O)c2ccccc12 | inactive
C#CCOc1ccc2c(C)cc(=O)oc2c1 | inactive
CC(O)CO (stereo not given) | inactive
COc1ccc2c3c1O[C@H]1C[C@@H](O)C=C[C@@]31CCN(C)C2 | inactive
O=S(=O)(O)O | inactive
CCCCCCCCCCCCCCCC(=O)OCC(COC(=O)CCCCCCCCCCCCCCC)OC(=O)CCCCCCCCCCCCCCC | inactive
O=C(O)CN(CCN(CC(=O)O)CC(=O)O)CC(=O)O | inactive
CCCCCCC(O)C/C=C/CCCCCCCC(=O)O (stereo not given) | inactive
C=CCSSSCC=C | inactive
CCC(=O)NCCC1CCc2ccc3c(c21)CCO3 (stereo not given) | inactive
C[C@@H]1CCC2[C@@H](C)[C@@H](O)O[C@@H]3O[C@@]4(C)CC[C@@H]1[C@@]23OO4 (stereo not given in full) | 0.0038 µM (active)
CCCCC/C=C\C/C=C\CCCCCCCC(=O)O | inactive
CCCC(=O)O[C@]1(C(=O)CCl)[C@H](C)C[C@@H]2[C@H]3CCC4=CC(=O)C=C[C@]4(C)[C@@]3(F)C(=O)C[C@@]21C | 4.26 µM (active)
CCOc1ccc(N=Nc2ccc(N)cc2N)cc1 | inactive
NC(=O)c1ncn(C2OC(CO)C(O)C2O)n1 (stereo not given) | inactive
COCC(=O)Nc1cc(Sc2ccccc2)ccc1N=C(NC(=O)OC)NC(=O)OC | inactive
CC1=C(/C=C/C(C)=C/C=C/C(C)=C/C=C/C=C(C)/C=C/C=C(C)/C=C/C2=C(C)CCCC2(C)C)C(C)(C)CCC1 | inactive
Cc1ccccc1OCC(O)CNCCOc1ccc(C(N)=O)cc1 (stereo not given) | inactive
CCCCCCCC(=O)O | inactive
CC1=CCC(C(C)(C)O)CC1 (stereo not given) | inactive
CC(NNC(=O)c1ccccc1)c1ccccc1 (stereo not given) | inactive
CCOc1ccc2c(c1)C(C)=CC(C)(C)N2 | inactive
CO[C@H]1C[C@@H]2CC[C@@H](C)[C@@](O)(O2)C(=O)C(=O)N2CCCC[C@H]2C(=O)O[C@H]([C@H](C)C[C@@H]2CC[C@@H](OCCO)[C@H](OC)C2)CC(=O)[C@H](C)/C=C(\C)[C@@H](O)[C@@H](OC)C(=O)[C@H](C)C[C@H](C)/C=C/C=C/C=C/1C | 4.26 µM (active)
COC(=O)CCC(=O)CN | inactive
Cc1ccccc1 | inactive
CCCCC(C)(O)C/C=C/[C@H]1[C@H](O)CC(=O)[C@@H]1CCCCCCC(=O)OC (stereo not given in full) | inactive
O=C(O)c1cc(O)c2c(c1)[O][Bi][O]2 | inactive
